Entries with a potency or affinity are not part of this list. Results filed as inconclusive are left out. The source made the active and inactive calls.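 How the source made its calls: active means falling signal with fitted half-maximal potency no higher than twice the top valid tested dose; inconclusive means poor fit quality, or flat fit spanning -70% to -30%; inactive means potency over limit, rising signal, or flat fit inside 30%.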
Test: Cryptococcus neoformans growth inhibition, dose response, Alamar Blue, cherry-picks (AID 686998)
Details: 24 h; series mostly up to 35 µM

outcome, inactive:
Cc1ccc(NC(=O)C2(C)CCN2C(=O)CC2CCCC2)cc1 (centres undefined), O=C(NCC[C@H]1CC[C@@H](NS(=O)(=O)c2ccc(F)cc2)[C@H](CO)O1)c1ccc2c(c1)OCO2, N#C[C@@H]1[C@@H](c2ccccc2)[C@@H](CO)N1C(=O)Cc1ccccc1, CCS(=O)(=O)N1CCCCN2[C@H](CO)[C@@H](c3ccc(-c4ccc(C#N)cc4)cc3)[C@@H]2C1, CO[C@H]1CN(C)C(=O)c2cc(NS(=O)(=O)c3ccc(C)cc3)ccc2OC[C@H](C)N(C)C[C@H]1C, CO[C@@H]1CN(C)C(=O)c2cc(NS(=O)(=O)c3ccc(C)cc3)ccc2OC[C@@H](C)N(C)C[C@@H]1C, COc1ccc(CN(C)C[C@@H]2OCCCC[C@H](C)Oc3ccc(N(C)C)cc3C(=O)N([C@H](C)CO)C[C@@H]2C)cc1, CCc1ccc(NC(=O)C2NC(=O)CC2c2ccccc2)cc1 (centres undefined), COCC(=O)N1[C@H](C#N)[C@H](c2ccc(C#Cc3ccccc3F)cc2)[C@H]1CO, C[C@H](CO)N1C[C@H](C)[C@H](CN(C)C(=O)NC2CCCCC2)OCCCC[C@H](C)Oc2ccc(NC(=O)C3CCCCC3)cc2C1=O, CC(NC(=O)COc1ccc([N+](=O)[O-])cc1)c1ccccc1 (centres undefined), O=C(Nc1ccccc1)N[C@@H]1CC[C@@H](CCNC(=O)c2ccccc2F)O[C@H]1CO, C[C@H](CO)N1C[C@H](C)[C@H](CN(C)C(=O)c2ccccn2)Oc2ncc(-c3ccccc3)cc2C1=O, C[C@@H]1CN([C@H](C)CO)C(=O)c2cc(NS(=O)(=O)c3ccc(Cl)cc3)ccc2O[C@H]1CN(C)S(=O)(=O)c1ccc(F)cc1, CCOC(=O)CNC(=O)CSc1ncnc2c1cnn2-c1ccc(OC)cc1, O=C([C@@H]1[C@@H](CO)[C@@H]2Cn3c(cccc3=O)[C@@H]2N1CCC(F)(F)F)N1CCCCC1, O=C(C[C@@H]1CC[C@@H]2[C@H](COC[C@H](O)CN2Cc2cccc(C(F)(F)F)c2)O1)NCc1ccccc1, CC=Cc1ccc2n(c1=O)C[C@H]1[C@H](CO)[C@@H](C(=O)NCc3ccc4c(c3)OCO4)[C@@H]2N1C(=O)C1CC1 (mixture of isomers), Cc1cc(C)c(NC(=O)C2CCC(=O)N2)c(C)c1 (centres undefined), CCCNC(=O)Nc1ccc2c(c1)C(=O)N(C)C[C@H](OC)[C@@H](C)CN(C(=O)CC)[C@@H](C)CO2, CCCNC(=O)N1C[C@@H](O)COC[C@H]2O[C@H](CC(=O)N3CCN(C)CC3)CC[C@@H]21, COc1ccc(NC(=O)N(C)C[C@H]2OCCCC[C@@H](C)Oc3ccc(N(C)C)cc3C(=O)N([C@H](C)CO)C[C@H]2C)cc1, COc1ccc(NC(=O)Nc2ccc3c(c2)C(=O)N([C@H](C)CO)C[C@H](C)[C@H](CN(C)C(=O)Cc2ccccc2)OCCCC[C@H](C)O3)cc1, COc1ccccc1CNC(=O)C[C@@H]1CC[C@@H]2[C@H](COc3ccc(NC(C)=O)cc3C(=O)N2C)O1, C[C@@H]1CCCCO[C@@H](CN(C)Cc2ccc3c(c2)OCO3)[C@@H](C)CN([C@H](C)CO)C(=O)c2cc(NS(=O)(=O)c3ccc(F)cc3)ccc2O1, Cc1ccccc1S(=O)(=O)N[C@H]1CC[C@H](CCNS(=O)(=O)c2cccc(F)c2)O[C@H]1CO, CNC(=O)C[C@@H]1CC[C@@H]2[C@H](COC[C@@H](O)CN2C(=O)Nc2ccc3c(c2)OCO3)O1, O=C(CN(c1ccccc1)S(=O)(=O)c1ccc(F)cc1)NC1CCS(=O)(=O)C1 (centres undefined), C[C@@H]1CN([C@H](C)CO)C(=O)c2cc(-c3cccc(F)c3)cnc2O[C@H]1CN(C)Cc1ccccc1, O=C1CCC(C(=O)Nc2ccc(Cl)cc2)N1 (centres undefined), C[C@@H]1CN([C@@H](C)CO)C(=O)c2cccc(NS(=O)(=O)c3ccc(F)cc3)c2O[C@H]1CN(C)S(=O)(=O)c1ccc(Cl)cc1, CCC(C)(C(=O)NC1CCCCC1)N(C(=O)C1CCC(=O)N1)c1ccccc1 (centres undefined), C[C@@H](NC(=O)C[C@H]1CC[C@@H](NC(=O)Cc2ccccn2)[C@@H](CO)O1)c1ccccc1, CCNC(=O)Nc1ccc2c(c1)C(=O)N(C)[C@H]1CC[C@H](CC(=O)N[C@@H](C)c3ccccc3)O[C@H]1CO2

From PubChem BioAssay
